# Records with an inconclusive call do not appear. Active and inactive are the calls of the source. Unless noted, calls follow the shape of the dose curve; as a rule, active = well fitted curve in the direction sought with a large enough effect; inconclusive = small, poorly fitted or top-dose-only effect, or another doubt; inactive = no such curve, though single readings can be large; an effect the other way counts as inactive or inconclusive.
# How the values were obtained:
# [1] = target: Lysosomal acid glucosylceramidase (Homo sapiens) (UniProt P04062); assay: Glucocerebrosidase-p2 (AID 348; in the data active = potency below about 10 µM; also: potency is read from the fitted curve at half-maximal effect); conditions: purified GBA, blue fluorogenic substrate, 40 min
# Chain of Lysosomal acid glucosylceramidase (Homo sapiens) (P04062 whole entry, looked up): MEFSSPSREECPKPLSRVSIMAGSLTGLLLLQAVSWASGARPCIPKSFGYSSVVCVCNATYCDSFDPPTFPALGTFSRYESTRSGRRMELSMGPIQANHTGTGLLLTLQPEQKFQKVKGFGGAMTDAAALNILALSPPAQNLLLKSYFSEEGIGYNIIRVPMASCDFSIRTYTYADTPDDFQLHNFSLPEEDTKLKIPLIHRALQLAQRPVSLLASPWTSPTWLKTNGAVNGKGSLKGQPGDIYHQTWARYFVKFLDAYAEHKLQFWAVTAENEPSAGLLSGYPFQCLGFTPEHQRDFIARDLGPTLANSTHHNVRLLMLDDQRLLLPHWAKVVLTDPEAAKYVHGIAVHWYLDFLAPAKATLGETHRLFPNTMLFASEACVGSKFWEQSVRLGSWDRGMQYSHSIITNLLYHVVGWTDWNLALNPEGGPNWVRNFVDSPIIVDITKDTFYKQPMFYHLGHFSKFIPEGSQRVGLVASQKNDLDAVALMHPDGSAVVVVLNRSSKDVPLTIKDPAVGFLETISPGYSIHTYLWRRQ
# How it was run: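 Normal human glucocerebrosidase (0.2 nM) with blue fluorogenic substrate (80 uM final) in citrate/phosphate pH 5.9 with 10mM sodium taurocholate, 0.01% tween-20; 40 min RT, NaOH/glycine stop; fluorescence Ex 365/Em 440; AC50 from a titration from 0.6 nM upwards.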
# [2] = AP1 Signaling Pathway (AID 357; active = well fitted curve in either direction with a large enough effect, not every such curve was filed as active; also: % is scaled to controls: 0 for no effect and ±100 for the full control effect); conditions: ME-180 AP-1-bla reporter, EGF-induced, beta-lactamase ratio, 5 h; at 7.69 µM (top of the series) unless noted
# How it was run: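 ME-180 cells with beta-lactamase reporter under AP-1 response element, stimulated with EC50 EGF; compounds tested in titration series, 5 h at 37 °C. CCF4 substrate added 2.5 h at room temperature; 460/530 nm emission ratio gave %activity and AC50.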
# [3] = target: Cytochrome P450 1A2 (Homo sapiens) (UniProt P05177); assay: p450-cyp1a2 (AID 410; calls by dose curve; also: potency is read from the fitted curve at half-maximal effect;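 as to activity change, negative = inhibition: -100% = full effect of reference inhibitor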); conditions: recombinant CYP1A2, luciferin-ME demethylation, luminescence; series mostly up to 57 µM
# Chain of Cytochrome P450 1A2 (Homo sapiens) (P05177 whole entry, looked up): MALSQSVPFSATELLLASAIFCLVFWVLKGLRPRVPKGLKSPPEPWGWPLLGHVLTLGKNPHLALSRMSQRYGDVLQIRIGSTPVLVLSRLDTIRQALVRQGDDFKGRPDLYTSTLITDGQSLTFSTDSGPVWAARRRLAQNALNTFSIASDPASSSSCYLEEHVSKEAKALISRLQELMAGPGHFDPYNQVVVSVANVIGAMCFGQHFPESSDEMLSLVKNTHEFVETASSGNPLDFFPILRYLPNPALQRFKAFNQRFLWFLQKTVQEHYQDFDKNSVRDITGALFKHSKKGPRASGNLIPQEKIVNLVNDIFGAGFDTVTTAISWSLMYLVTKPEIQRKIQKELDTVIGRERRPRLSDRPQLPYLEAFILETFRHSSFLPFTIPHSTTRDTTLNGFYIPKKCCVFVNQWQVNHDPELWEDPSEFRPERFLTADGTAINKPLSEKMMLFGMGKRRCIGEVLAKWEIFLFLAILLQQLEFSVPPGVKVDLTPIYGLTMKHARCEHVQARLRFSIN
# How it was run: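 20nM CYP1A2, 100uM Luciferin-ME (=Km), 100mM KPO4; cpd 10 min RT; +NADPH regen, 60 min RT; stop/detect 20 min; luminescence. Normalized to furafylline 57 uM = full inhibition.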
# [4] = Stat Signaling Pathway (AID 446; active = well fitted curve in either direction with a large enough effect, not every such curve was filed as active;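 also: ME-180 cervical cancer cells given 40 pM IL-6 alongside compound; SIE-controlled beta-lactamase reporter measured as 460/530 nm FRET emission ratio; % is scaled to controls: 0 for no effect and ±100 for the full control effect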); conditions: ME-180 SIE beta-lactamase reporter, IL-6 stimulated, 5 h; at 7.69 µM (top of the series) unless noted
# How it was run: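 Emission at 460 and 530 nm (excitation 405 nm) reports SIE-controlled beta-lactamase in ME-180 cells. Cells received compound with 40 pM IL-6 for 5 hrs at 37 C; data scaled between 300 pM IL-6 and 125 nM JAK-inhibitor controls.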
# [5] = target: Glucocorticoid receptor (Homo sapiens) (UniProt P04150); assay: GR-GFP Redistribution (AID 450;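 active = compounds whose dose series gives a full or clear partial fitted curve of increased nuclear translocation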; also: potency is read from the fitted curve at half-maximal effect); conditions: U2OS GR-GFP nuclear translocation, laser cytometry, 2 h
# Chain of Glucocorticoid receptor (Homo sapiens) (P04150 whole entry, looked up, the tested form may be a part): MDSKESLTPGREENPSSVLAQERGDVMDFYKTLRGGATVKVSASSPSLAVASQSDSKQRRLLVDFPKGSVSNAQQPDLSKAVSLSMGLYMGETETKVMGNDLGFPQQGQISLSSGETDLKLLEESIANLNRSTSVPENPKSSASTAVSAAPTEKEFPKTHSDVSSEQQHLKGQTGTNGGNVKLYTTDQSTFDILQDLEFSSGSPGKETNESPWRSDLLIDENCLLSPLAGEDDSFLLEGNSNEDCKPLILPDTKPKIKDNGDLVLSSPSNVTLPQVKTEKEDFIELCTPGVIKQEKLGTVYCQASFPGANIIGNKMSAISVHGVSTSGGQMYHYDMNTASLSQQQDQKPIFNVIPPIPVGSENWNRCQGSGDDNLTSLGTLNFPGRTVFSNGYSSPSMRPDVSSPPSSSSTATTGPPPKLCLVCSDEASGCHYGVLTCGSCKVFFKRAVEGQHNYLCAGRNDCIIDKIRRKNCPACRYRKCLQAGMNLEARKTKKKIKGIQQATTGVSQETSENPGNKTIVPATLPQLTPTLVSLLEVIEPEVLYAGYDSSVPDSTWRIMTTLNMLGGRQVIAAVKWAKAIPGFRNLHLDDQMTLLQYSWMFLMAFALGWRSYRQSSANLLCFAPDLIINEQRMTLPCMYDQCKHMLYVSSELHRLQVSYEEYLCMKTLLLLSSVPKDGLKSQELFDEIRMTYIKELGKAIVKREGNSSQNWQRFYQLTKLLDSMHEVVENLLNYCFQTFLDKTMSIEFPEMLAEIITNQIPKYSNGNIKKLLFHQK
# [6] = target: Glucocorticoid receptor (Homo sapiens) (UniProt P04150); assay: GR-EFC Redistribution (AID 451; calls by dose curve; also: potency is read from the fitted curve at half-maximal effect); conditions: CHO-K1 GR-EFC translocation, beta-gal luminescence, 2 h
# How it was run: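 Translocation of GR-ED fusion to nuclear EA restores b-gal, read by luminescence after 1 h room-temperature detection. Engineered CHO-K1 biosensor cells, 1,000/well, exposed 2 h at 37 C to titrations up to 46 uM final.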
# [7] = target: Mitogen-activated protein kinase 10 (Mus musculus) (UniProt Q61831); assay: JNK3 AlphaScreen Assay (AID 530; active = well fitted curve in either direction with a large enough effect, not every such curve was filed as active;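 also: kinase came from lysate of stimulated human HepG2 cells; signal reports phosphorylation of biotinylated GST-cJun 1-79 at Ser73 with 10 µM ATP; % is scaled to controls: 0 for no effect and ±100 for the full control effect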); conditions: JNK3 lysate, c-Jun phosphorylation; series mostly up to 57.1 µM
# How it was run: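 Kinase buffer: 20 mM Tris-HCl pH 7.6, 10 mM MgCl2, 1 mM DTT, 0.1 mM Na3VO4, 0.01% Tween-20; ATP 10 uM. Substrate biotin-GST-cJun(1-79), enzyme from activated HepG2 lysates. Detection by Ser73 phospho-antibody AlphaScreen.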
# [8] = target: Cytochrome P450 3A4 (Homo sapiens) (UniProt P08684); assay: qHTS Assay for Activators of Cytochrome P450 3A4 (AID 885); conditions: recombinant CYP3A4, Luciferin-PPXE luminescence, 60 min; series mostly up to 57.1 µM; also: nearly all actives have a fitted effect of over 65% in size
# Chain of Cytochrome P450 3A4 (Homo sapiens) (P08684 whole entry, looked up): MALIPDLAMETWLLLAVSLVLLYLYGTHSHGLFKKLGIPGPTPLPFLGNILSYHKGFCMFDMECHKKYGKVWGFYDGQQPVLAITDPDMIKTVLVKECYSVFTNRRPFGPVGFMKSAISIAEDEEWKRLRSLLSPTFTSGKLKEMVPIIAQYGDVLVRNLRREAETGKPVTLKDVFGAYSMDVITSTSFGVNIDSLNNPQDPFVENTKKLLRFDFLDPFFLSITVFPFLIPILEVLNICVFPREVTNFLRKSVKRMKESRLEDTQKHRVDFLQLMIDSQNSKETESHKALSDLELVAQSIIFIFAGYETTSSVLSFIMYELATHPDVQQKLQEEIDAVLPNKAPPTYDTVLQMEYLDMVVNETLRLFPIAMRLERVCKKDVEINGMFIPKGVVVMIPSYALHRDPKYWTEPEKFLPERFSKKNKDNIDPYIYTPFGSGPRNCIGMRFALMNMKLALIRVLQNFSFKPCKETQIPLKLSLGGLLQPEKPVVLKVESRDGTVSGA
# How it was run: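 Activators are scored by enhanced luminescence from CYP3A4 conversion of luciferin-PPXE (25uM, equal to KM) to luciferin, after 60 min at RT with an NADPH-regenerating system.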
# [9] = Confirmation and Secondary Assay for Modulators of Hemoglobin Beta Chain Splicing at IVS2 654 locus (AID 910); conditions: HeLa EGFP-654 splicing reporter, GFP fluorescence, 48 h; series mostly up to 38.3 µM;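 also: HeLa cells stably carrying EGFP split by mutant beta-globin IVS2-654 intron; per-well total GFP intensity by laser scanning cytometry after 2-day treatment; % of control where 0% means no effect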
# How it was run: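 Readout: per-well total peak green fluorescence (488 nm ex, 500–520 nm em) from objects 5–250 µm, reflecting correct splicing of an EGFP-654 reporter. Compounds were applied for 2 days at 37 °C to overnight-plated HeLa EGFP-654 cells; controls were DMSO and 500 nM IVS2-654 PNA.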
# [10] = Confirmation and Secondary Assay for Modulators of Hemoglobin Beta Chain Splicing at IVS2 705 locus (AID 930); conditions: HeLa EGFP-705 splicing reporter, GFP fluorescence, 48 h; series mostly up to 38.3 µM;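 also: HeLa cells stably expressing the EGFP-705 splicing reporter; % of control where 0% means no effect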
# How it was run: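 HeLa cells stably carrying EGFP interrupted by mutant beta-globin IVS2-705 intron (CMV-driven) were seeded at 500 cells/well, treated next day with compound for 2 days at 37C; corrected splicing restores EGFP, read as total peak GFP intensity per well.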
# [11] = qHTS Assay for Lipid Storage Modulators (AID 1519; calls by dose curve); conditions: Drosophila S3 cells, BODIPY lipid droplet/cell ratio, laser cytometry, cells loaded with oleic acid; for activity change, negative = inhibition: at 57.5 µM (top of the series)
# How it was run: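 Cells seeded at 5,000 per well were treated with compounds over a concentration series and loaded with oleic acid (400 uM, as added). Lipid droplet fluorescence (488 nm excitation, 500-530 nm channel) was read by laser-scanning cytometry and normalized to 20 uM Triacsin C.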
# [12] = target: Ubiquitin carboxyl-terminal hydrolase 1 (Homo sapiens) (UniProt O94782); assay: Inhibitors of USP1/UAF1: Pilot qHTS (AID 504865); conditions: purified USP1/UAF1, Ub-rhodamine cleavage fluorescence; series mostly up to 54.9 µM;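 also: rhodamine fluorescence freed from ubiquitin-rhodamine substrate followed over time; top concentration of the series differs between compounds; % is scaled to controls: 0 for no effect and ±100 for the full control effect; nearly all actives have a fitted effect of over 35% in size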
# Chain of Ubiquitin carboxyl-terminal hydrolase 1 (Homo sapiens) (O94782 whole entry, looked up): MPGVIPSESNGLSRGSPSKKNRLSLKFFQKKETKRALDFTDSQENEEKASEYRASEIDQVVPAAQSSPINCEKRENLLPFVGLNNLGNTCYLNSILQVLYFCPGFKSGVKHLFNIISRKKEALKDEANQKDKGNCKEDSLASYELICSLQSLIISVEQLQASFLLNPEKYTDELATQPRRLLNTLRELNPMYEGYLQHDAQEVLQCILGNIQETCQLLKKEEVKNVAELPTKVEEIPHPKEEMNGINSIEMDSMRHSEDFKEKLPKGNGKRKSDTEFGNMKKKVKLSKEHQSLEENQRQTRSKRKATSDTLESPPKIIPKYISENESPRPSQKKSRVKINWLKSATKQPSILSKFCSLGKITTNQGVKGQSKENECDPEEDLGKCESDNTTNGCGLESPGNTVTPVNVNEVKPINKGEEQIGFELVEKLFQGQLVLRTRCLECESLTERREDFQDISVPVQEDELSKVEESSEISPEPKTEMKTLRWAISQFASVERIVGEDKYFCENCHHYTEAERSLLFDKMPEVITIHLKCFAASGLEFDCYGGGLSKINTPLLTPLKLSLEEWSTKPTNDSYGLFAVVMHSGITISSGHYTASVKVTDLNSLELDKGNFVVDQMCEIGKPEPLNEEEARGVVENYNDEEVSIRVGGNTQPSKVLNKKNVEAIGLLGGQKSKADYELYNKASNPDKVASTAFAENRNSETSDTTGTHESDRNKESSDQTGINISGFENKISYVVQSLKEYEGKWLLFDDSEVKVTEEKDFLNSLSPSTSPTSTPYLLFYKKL
# How it was run: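 1nM USP1/UAF1 + cpd, 15 min RT; start w/ Ub-Rho 150nM final; kinetic FL 480/540 nm, 6 reads q60 s. Buffer 50mM HEPES pH 7.8, 0.5mM EDTA, 1mM TCEP, 0.01% Tween-20, 0.1 mg/ml BSA.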
# [13] = Primary qHTS for small molecule stabilizers of the endoplasmic reticulum resident proteome: Secreted ER Calcium Modulated Protein (SERCaMP) assay (AID 1508630); conditions: SH-SY5Y GLuc-SERCaMP (Gaussia luciferase released on ER calcium loss) secretion, thapsigargin, luminescence; series mostly up to 38.4 µM; also: % is scaled to controls: 0 for no effect and ±100 for the full control effect
# How it was run: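 The SH-SY5Y reporter protocol was run at 3 concentrations up to 38.3 uM (primary) or 11 concentrations (follow-up): 16 h compound, 100 nM thapsigargin for 4 h, then extracellular luciferase luminescence.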
# [14] = target: 3',5'-cyclic-AMP phosphodiesterase 4B (Homo sapiens) (UniProt Q07343); assay: qHTS Assay for Inhibitors of PDE-IV (AID 607; active = well fitted activation curve with a large enough effect in the main read-out, with a control signal flat, not every such curve was filed as active; also: % of control where 0% means no effect); conditions: HEK293 ACTOne CNG channel cells, membrane potential fluorescence; series mostly up to 22.9 µM
# Chain of 3',5'-cyclic-AMP phosphodiesterase 4B (Homo sapiens) (Q07343 whole entry, looked up): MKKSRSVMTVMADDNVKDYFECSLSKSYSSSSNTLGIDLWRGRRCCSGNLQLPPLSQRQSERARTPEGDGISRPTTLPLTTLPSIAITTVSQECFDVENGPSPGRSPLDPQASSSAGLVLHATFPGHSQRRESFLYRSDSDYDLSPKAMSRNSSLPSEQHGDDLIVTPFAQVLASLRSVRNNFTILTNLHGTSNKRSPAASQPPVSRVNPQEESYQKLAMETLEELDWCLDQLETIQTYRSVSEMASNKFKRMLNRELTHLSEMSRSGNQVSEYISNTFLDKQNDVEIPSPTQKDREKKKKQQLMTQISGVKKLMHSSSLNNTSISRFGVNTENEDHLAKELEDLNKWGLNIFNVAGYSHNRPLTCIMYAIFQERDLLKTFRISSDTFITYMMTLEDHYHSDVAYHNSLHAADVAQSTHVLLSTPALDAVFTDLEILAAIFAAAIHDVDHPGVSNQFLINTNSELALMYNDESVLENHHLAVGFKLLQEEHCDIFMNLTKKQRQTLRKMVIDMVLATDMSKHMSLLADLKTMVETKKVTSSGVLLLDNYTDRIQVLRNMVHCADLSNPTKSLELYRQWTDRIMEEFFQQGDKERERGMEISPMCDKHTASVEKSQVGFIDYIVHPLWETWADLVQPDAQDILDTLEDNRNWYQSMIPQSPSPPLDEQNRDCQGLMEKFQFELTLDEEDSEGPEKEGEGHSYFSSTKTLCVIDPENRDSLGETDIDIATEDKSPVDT
# How it was run: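 The readout is membrane depolarisation from a cAMP-sensing CNG channel, detected with a potential dye at ex 535/em 590. Cells were HEK293-derived (endogenous PDE-IV) at 1000 cells/well, titrated up to 22.9 uM final.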
# [15] = target: Cytochrome P450 2C9 (Homo sapiens) (UniProt P11712); assay: qHTS Assay for Inhibitors and Substrates of Cytochrome P450 2C9 (AID 883); conditions: recombinant CYP2C9, luciferin-H luminescence, 60 min; series mostly up to 57.1 µM; also: nearly all actives have a fitted effect of over 60% in size; also: potency is read from the fitted curve at half-maximal effect
# Chain of Cytochrome P450 2C9 (Homo sapiens) (P11712 whole entry, looked up): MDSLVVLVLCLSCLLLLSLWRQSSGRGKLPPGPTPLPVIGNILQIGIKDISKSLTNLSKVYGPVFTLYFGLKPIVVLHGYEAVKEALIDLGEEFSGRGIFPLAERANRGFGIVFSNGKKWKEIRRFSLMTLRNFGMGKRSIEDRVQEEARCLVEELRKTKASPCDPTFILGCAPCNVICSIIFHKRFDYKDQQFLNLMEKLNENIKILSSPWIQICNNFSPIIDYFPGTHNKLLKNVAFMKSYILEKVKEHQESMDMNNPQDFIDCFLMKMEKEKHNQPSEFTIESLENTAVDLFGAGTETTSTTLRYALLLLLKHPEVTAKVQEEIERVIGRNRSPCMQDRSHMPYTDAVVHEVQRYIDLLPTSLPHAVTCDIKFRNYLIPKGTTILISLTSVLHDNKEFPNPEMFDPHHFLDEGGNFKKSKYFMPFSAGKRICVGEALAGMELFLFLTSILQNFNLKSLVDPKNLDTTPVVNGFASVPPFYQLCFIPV
# How it was run: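 Inhibition of CYP2C9 is scored as loss of luminescence, with 57uM sulphaphenazole defining 100% inhibition. Substrate Luciferin-H is used at 100uM, equal to its KM; enzyme at 10nM in 25mM KPO4, 60 min at 37C with NADPH regeneration.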
# [16] = target: Cytochrome P450 3A4 (Homo sapiens) (UniProt P08684); assay: qHTS Assay for Inhibitors and Substrates of Cytochrome P450 3A4 (AID 884); conditions: recombinant CYP3A4, Luciferin-PPXE luminescence; series mostly up to 57.1 µM; also: potency is read from the fitted curve at half-maximal effect; nearly all actives have a fitted effect of over 50% in size
# How it was run: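 Luminescent readout of luciferin produced by CYP3A4 (20 nM) dealkylation of Luciferin-PPXE, 25 uM (its KM). NADPH-driven reaction ran 60 min at RT after 10 min compound preincubation; data scaled to 57 uM ketoconazole as 100% inhibition.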
# [17] = target: Cytochrome P450 2D6 (Homo sapiens) (UniProt P10635); assay: qHTS Assay for Inhibitors and Substrates of Cytochrome P450 2D6 (AID 891); conditions: recombinant CYP2D6, luciferin-ME EGE luminescence; series mostly up to 57.1 µM; also: potency is read from the fitted curve at half-maximal effect; nearly all actives have a fitted effect of over 60% in size
# Chain of Cytochrome P450 2D6 (Homo sapiens) (P10635 whole entry, looked up): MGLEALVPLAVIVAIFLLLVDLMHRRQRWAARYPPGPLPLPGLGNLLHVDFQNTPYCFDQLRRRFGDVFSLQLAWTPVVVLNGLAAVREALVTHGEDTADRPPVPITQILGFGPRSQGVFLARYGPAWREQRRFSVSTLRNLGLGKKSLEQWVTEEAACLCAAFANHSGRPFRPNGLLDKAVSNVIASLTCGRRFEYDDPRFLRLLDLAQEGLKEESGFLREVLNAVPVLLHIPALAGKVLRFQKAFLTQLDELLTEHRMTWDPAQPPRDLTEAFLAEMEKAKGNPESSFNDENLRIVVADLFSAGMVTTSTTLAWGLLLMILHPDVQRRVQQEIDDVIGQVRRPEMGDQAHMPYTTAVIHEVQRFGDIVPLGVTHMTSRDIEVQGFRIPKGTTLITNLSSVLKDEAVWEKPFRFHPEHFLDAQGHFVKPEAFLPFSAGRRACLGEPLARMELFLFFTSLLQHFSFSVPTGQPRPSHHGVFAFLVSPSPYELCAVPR
# How it was run: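 Luminescent read-out of luciferin formed by 5 nM human CYP2D6 demethylating 30 uM Luciferin-ME EGE (Km level) over 60 min at room temperature after NADPH regeneration addition. Data normalized to full inhibition by 1.43 uM quinidine.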
# [18] = qHTS Assay for Identification of Small Molecule Agonists for Hypoxia Response Element Signaling Pathway (AID 914; active = well fitted activation curve with a large enough effect in the signal ratio, with a control signal flat, not every such curve was filed as active; the % refers to the signal ratio; also: % of control where 0% means no effect); conditions: ME-180 HRE-bla reporter, beta-lactamase ratio, CoCl2, 17 h; activation: stronger effect = higher value
# How it was run: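 ME-180 cells carrying an HRE-driven beta-lactamase reporter were treated with compounds in a titration series plus an EC50 level of CoCl2 for 17 h at 37 degrees Celsius; CCF4 readout as the 460nm/530nm ratio gave AC50 values.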
# [19] = measured here: cell count channel max response
# [20] = measured here: lipid channel max response
Compound,Potency [1],"activity change, negative = inhibition [2]",Potency [3],"activity, negative = inhibition [4]",Potency [5],Potency [6],Potency [7],Potency [8],Potency [9],outcome [10],"activity change, negative = inhibition [11]","max response [11, 19]","max response [11, 20]",Potency [12],outcome [13],Potency [14],Potency [15],Potency [16],Potency [17],activation [18]
COc1ccccc1CNc1nc(-c2ccccc2CN(C)C)nc2ccccc12,> 11.4 µM (inactive),16.7% (inactive),0.794 µM (active),-12.4% (inactive),> 46 µM (inactive),> 46 µM (inactive),inactive,inactive,inactive,inactive,3.53% (inactive),-19.9%,-15.9%,inactive,inactive,–,–,–,–,–
O=C(Nc1cccc(F)c1)N1CC2(CCN(C(=O)c3cc(C(F)(F)F)cc(C(F)(F)F)c3)CC2)C1,> 11.4 µM (inactive),-25.3% (inactive),inactive,-22% (inactive),–,> 46 µM (inactive),inactive,inactive,–,–,7.3% (inactive),16.9%,27.5%,–,inactive,inactive,inactive,–,–,–
CN1CCC2(CC1)CCN(S(=O)(=O)c1ccccc1)CC2,> 11.4 µM (inactive),-4.78% (inactive),inactive,-1.02% (inactive),–,> 46 µM (inactive),inactive,–,–,–,-2.86% (inactive),8%,9.03%,–,inactive,inactive,–,–,–,–
Cn1cccc1C(=O)N1CCC2(CC1)CN(Cc1ccc(C#N)cc1)C2,> 11.4 µM (inactive),6.46% (inactive),inactive,-7.55% (inactive),–,> 46 µM (inactive),inactive,–,–,–,4.17% (inactive),20.5%,25.8%,–,inactive,inactive,–,–,–,–
Cc1cnc(CNc2ncnc3ccc(-c4cccc(C#N)c4)cc23)cn1,> 11.4 µM (inactive),-21.7% (inactive),0.398 µM (active),-7.7% (inactive),> 46 µM (inactive),> 46 µM (inactive),inactive,inactive,inactive,inactive,11.4% (inactive),-3.07%,8.37%,inactive,inactive,inactive,–,3.16 µM (active),–,–
O=C(c1cccc(F)c1)N1CCC2(CCN(Cc3ccncc3)CC2)CC1,> 11.4 µM (inactive),-25.9% (inactive),12.6 µM (active),-0.6% (inactive),–,> 46 µM (inactive),inactive,inactive,–,–,2.27% (inactive),4.86%,11.8%,–,inactive,inactive,2.51 µM (active),–,–,–
Cc1noc(C)c1C(=O)N1CCC2(CCCN(Cc3ccc(C#N)cc3)C2)CC1,> 11.4 µM (inactive),4.42% (inactive),inactive,3.17% (inactive),–,> 46 µM (inactive),inactive,–,–,–,6.31% (inactive),22.7%,33.4%,–,inactive,inactive,–,–,–,–
COC(=O)N1CCC2(CC1)CN(c1ccncc1)C2,> 11.4 µM (inactive),1.61% (inactive),inactive,-7.68% (inactive),–,> 46 µM (inactive),inactive,–,–,–,3.84% (inactive),7.79%,12.9%,–,inactive,inactive,–,–,–,–
COc1ccc(C(=O)N2CCC3(CCN(Cc4ccccc4OC)CC3)CC2)cc1,> 11.4 µM (inactive),-0.655% (inactive),inactive,-4.81% (inactive),–,> 46 µM (inactive),inactive,–,–,–,2.01% (inactive),10.3%,16.6%,–,inactive,inactive,–,–,–,–
COc1ccccc1-c1nc(NCCNC(C)=O)c2ccccc2n1,> 11.4 µM (inactive),-11.3% (inactive),15.8 µM (active),5.28% (inactive),> 46 µM (inactive),> 46 µM (inactive),inactive,–,inactive,inactive,5.2% (inactive),8.82%,14.5%,inactive,inactive,inactive,–,–,6.31 µM (active),-0.258% (inactive)
O=C(c1ccncc1)N1CCC2(CCCN(Cc3ccncc3)C2)CC1,> 11.4 µM (inactive),-5.21% (inactive),6.31 µM (active),4.83% (inactive),–,> 46 µM (inactive),inactive,inactive,–,–,2.08% (inactive),1.67%,8.27%,–,inactive,inactive,5.01 µM (active),5.01 µM (active),6.31 µM (active),2.4% (inactive)
O=C(c1ccco1)N1CCC2(CCN(Cc3ccncc3)CC2)CC1,> 11.4 µM (inactive),1.28% (inactive),20 µM (active),-11.4% (inactive),–,> 46 µM (inactive),inactive,inactive,–,–,6.5% (inactive),12.7%,20.5%,–,inactive,inactive,7.94 µM (active),–,–,–
CN(C)Cc1ccccc1-c1cc(-n2ccnc2)ncn1,> 11.4 µM (inactive),-2.52% (inactive),5.01 µM (active),1.39% (inactive),> 46 µM (inactive),> 46 µM (inactive),inactive,inactive,inactive,inactive,11.3% (inactive),4.13%,14.2%,inactive,inactive,inactive,–,–,2.51 µM (active),–
